Pf growth 48h = Primary qHTS for delayed death inhibitors of the malarial parasite plastid, 48 hour incubation; AID 504832, 2011; Potency, µM (highest dose often 28.7 µM), actives largely listed as inhibitors; 310,000 tested, 5.9% active; P. falciparum luciferase growth in erythrocytes, 48 h
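Firefly luciferase activity from engineered P. falciparum reports growth; inhibitors lower the luminescent signal. Cultures contained 2% hematocrit erythrocytes at 0.1% final parasitemia.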
CHX counter = Cycloheximide Counterscreen for Small Molecule Inhibitors of Shiga Toxin; cell reporter, cycloheximide protein synthesis inhibition counterscreen; max response, %; 300,000 tested, 12% active; in the data active = max response mostly above about 13%, no sharp cut-off; inactive = mostly below about 14%; also: read at 38.3 µM for the half of the compounds with a filed dose
NS1 function inh = qHTS Assay for Inhibitors of Influenza NS1 Protein Function | 270,000 tested, 0.4% active | Potency, µM (top dose mostly 46.1 µM); calls by dose curve; also: actives are rising curves; nearly all actives have a fitted effect of over 50% in size
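S. cerevisiae expressing influenza A NS1, grown in glucose, washed, then diluted 1:100 into pH 6.0 -URA galactose medium with 23 nl compound. Growth recovery read as OD600; NS1-free strain serves as control.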
Pf growth 96h = Primary qHTS for delayed death inhibitors of the malarial parasite plastid, 96 hour incubation; P. falciparum luciferase reporter growth, 96 h; Potency, µM (doses to about 28.7 µM), most hits filed as inhibitors; 320,000 tested, 6.9% active; AID 504834, 2011
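Cell-based qHTS: luciferase-tagged P. falciparum in erythrocytes (2% hematocrit, 0.05% parasitemia final) incubated with compounds for 96 hours, 37 C, 5% CO2; luciferase detection reagent then added and luminescence measured.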
Shiga inhibitor = A qHTS for Small Molecule Inhibitors of Shiga Toxin. 290,000 tested, 9.2% active. Vero cells, Shiga toxin protein synthesis inhibition reporter. inhibition, % at 38.7 µM. AID 2315, 2010; in the data active = inhibition mostly above about 28%, no sharp cut-off; inactive = mostly below about 43%
Large screens that a line does not name were inactive. A selection: hits, their analogues and other compounds. The true share with any hit is near 21%. Unless noted, calls follow the shape of the dose curve; as a rule, active = well fitted inhibition curve with a large enough effect; inconclusive = small, poorly fitted or top-dose-only effect, or another doubt; inactive = no such curve, though single readings can be large or run the other way.

CCOC(=O)CCNC(=O)CNC(=O)OCc1ccccc1	none
Cc1cc(C)cc(OCC(=O)Nc2nc(-c3cccnc3)cs2)c1	Pf growth 48h inconclusive, Pf growth 96h 14.7µM
CC(=O)c1ccc(OCC(O)CNCc2ccc3c(c2)OCO3)cc1 (configuration not stated)	Pf growth 48h 2.62µM
Cc1cccc(C)c1Nc1nnc(SCC(=O)NCc2ccco2)s1	Pf growth 48h inconclusive, Pf growth 96h 0.83µM
CCOCCCn1c(SCC(=O)N2CCOCC2)nc2ccccc2c1=O	Pf growth 96h inconclusive
Cc1ccc(S(=O)(=O)C2(C(=O)N3CCCCC3C)CC2)cc1 (configuration not stated)	none
CN(C)S(=O)(=O)Oc1cccc(C(=O)Nc2cccc(Cl)c2)c1	CHX counter 38, Shiga inhibitor 67
CC(=O)Oc1ccc(-c2nc3ccccc3c(=O)o2)cc1	Pf growth 48h inconclusive
COc1ccc(CNC(=O)c2ccncc2)cc1	Pf growth 96h 3.29µM
CC(C)OC(=O)c1nn2c(C(F)(F)F)cc(-c3ccc(Br)o3)nc2c1Br	none
CCOC(=O)C1(CCOC)CCN(Cc2ccncc2)CC1	none
CCOC(=O)CSc1nc(C)c2ccc(C)cc2n1	CHX counter 12, Pf growth 96h inconclusive
O=C(Nc1ccc(-c2nc3ccccc3s2)cc1)c1cc(-n2cnnc2)ccc1Cl	Pf growth 48h 9.3µM, CHX counter 27, Pf growth 96h 7.4µM
CCCNC(=O)c1nnsc1S(=O)c1ccc(Cl)cc1 (configuration not stated)	Pf growth 48h inconclusive, CHX counter 36, Pf growth 96h inconclusive (no result: NS1 function inh)
COc1ccc(/C=C/c2nnc(NC(=O)COc3ccccc3)s2)cc1	none
CCc1ccc(-c2cn(C3CCCCC3)c(=S)[nH]2)cc1	CHX counter 18, Pf growth 96h inconclusive (no result: NS1 function inh)
CSc1ccccc1C(=O)Nc1nc2ccccc2[nH]1	CHX counter 39, Shiga inhibitor 73 (no result: NS1 function inh)
CCNC(=S)N1CCN(c2cccc(C(F)(F)F)c2)CC1	none
COc1cc(-c2c(C(C)=O)c(C)nc3c2C(=O)c2ccccc2-3)cc(OC)c1OC	none
O=c1c2c(nc3cc(-c4ccccc4Cl)[nH]n13)CCS2	CHX counter 38, Shiga inhibitor 78
O=C(O)CCCN1C(=O)c2cccc3cccc(c23)C1=O	Pf growth 96h inconclusive
CSc1ncccc1C(=O)N1CCN(S(=O)(=O)c2ccc(C)cc2)CC1	none
O=C(NCC1CCCO1)c1cccc(F)c1 (configuration not stated)	Pf growth 48h inconclusive, Pf growth 96h inconclusive
Cc1[nH]nc2c1C(c1cc(Br)cs1)C(C#N)=C(N)O2 (configuration not stated)	Pf growth 96h inconclusive
CCOC(=O)N1CCN(S(=O)(=O)c2ccc(C(=O)N(CCCN(C)C)c3nc4c(F)cc(F)cc4s3)cc2)CC1	none (no result: CHX counter, NS1 function inh, Shiga inhibitor)
COc1ccc(NS(=O)(=O)c2ccc(OC)c(N(C)S(=O)(=O)c3ccc(Cl)cc3)c2)cc1	Pf growth 48h 12µM, Pf growth 96h 3.7µM
Cc1ccc(SCCC(=O)NCc2ccco2)cc1	none
COc1ccc(CCNC(=O)c2cc(C(C)C)on2)cc1OC	none
C/C(=N\NC(=O)c1ccc(COc2ccccc2)cc1)c1ccncc1	Pf growth 96h inconclusive (no result: NS1 function inh)
Cc1ccc(S(=O)(=O)N2CCN(C(=O)COC(=O)C3CCC3)CC2)cc1	none (no result: CHX counter, NS1 function inh, Shiga inhibitor)
Cc1ccc(N2CC(C(=O)Nc3c4c(nn3C(C)(C)C)CS(=O)(=O)C4)CC2=O)cc1C (configuration not stated)	Pf growth 96h inconclusive
CCOc1ccc(S(=O)(=O)N2CCCCC2)c2ccccc12	Pf growth 96h inconclusive
Cc1ccccc1NC(=O)COc1ccccc1C	Pf growth 48h inconclusive, CHX counter 16.0
Cc1nc(NC(=O)CC(C)C)sc1-c1csc(Nc2ccc(Cl)cc2)n1	Pf growth 48h 10µM, Pf growth 96h 4.7µM
O=C(c1cc2sccc2n1Cc1ccccc1)N1CCc2ccccc21	Pf growth 48h inconclusive, NS1 function inh inconclusive, Pf growth 96h inconclusive
Cc1ccccc1OCC(O)CN1C(=O)c2ccccc2C1=O (configuration not stated)	CHX counter 37, Shiga inhibitor 39
Cn1nnc(NC(=O)c2ccc(C(C)(C)C)cc2)n1	Pf growth 48h 9.3µM, CHX counter 46, Shiga inhibitor 45
COc1ccc(S(=O)(=O)N(CCCN2CCCC2=O)Cc2cc3c(C)cc(C)cc3[nH]c2=O)cc1	Pf growth 48h 9.3µM
O=C(NC(=S)Nc1ccc(F)c([N+](=O)[O-])c1)c1ccccc1F	CHX counter 23, Shiga inhibitor 37 (no result: NS1 function inh)
C=CCn1c(C)csc1=Nc1ccc(C(C)=O)cc1	CHX counter 33.5, Shiga inhibitor 111.0
COc1nc(-c2ccccc2)c2c(c1C#N)CC(C)(C)OC2	none (no result: Pf growth 48h)
O=C1CC(/C=C/c2ccccc2)=Nc2ccccc2N1	CHX counter 30, Shiga inhibitor 58
c1ccc(-c2ccc(C3=Nn4c(nnc4-c4cc(-c5ccccc5)n[nH]4)SC3)cc2)cc1	Pf growth 48h inconclusive, Pf growth 96h 12µM
CCOC(=O)c1ccc(-c2ccc(-c3cc(=O)oc4cc(OC)c(OC)c(OC)c34)cc2)cc1	none (no result: Pf growth 48h, NS1 function inh, Pf growth 96h)
CCN1CCN(CCNC(=O)c2ccc3c(c2)N(Cc2cccc(Cl)c2)C(=O)c2ccccc2S3=O)CC1 (configuration not stated)	Pf growth 48h 12µM, Pf growth 96h inconclusive
CCCCC(CCC(=O)Nc1ccc(C(=O)OC)cc1)C(=O)O (configuration not stated)	none
CCc1ccc(C(=O)Nc2ccc(C)c(NS(C)(=O)=O)c2)cc1	CHX counter 7.6
CCOC(=O)C1C(C(=O)OCC)C1(c1ccccc1)c1ccccc1 (configuration not stated)	Pf growth 48h inconclusive
Cn1c(=O)c2c(nc(CN3CCN(C(=O)c4ccco4)CC3)n2Cc2ccc(Cl)cc2)n(C)c1=O	Pf growth 48h 7.4µM
COc1ccc(-c2ccc(-c3cc(=O)oc4cc(OC)c(OC)c(OC)c34)cc2)cc1F	CHX counter 30, Shiga inhibitor 79 (no result: Pf growth 48h, NS1 function inh, Pf growth 96h)
C/C(=N\NS(=O)(=O)c1ccc([N+](=O)[O-])cc1)c1ccc(NC(=O)c2ccco2)cc1	CHX counter 25 (no result: NS1 function inh)
Cc1ccc(C(=O)Oc2cccc(-n3cnnn3)c2)cc1	CHX counter 40.0, Shiga inhibitor 57.2
CC(C1CC1)N(Cc1ccccc1)C(=S)Nc1ccccc1Cl (configuration not stated)	Pf growth 48h inconclusive, Pf growth 96h 11.7µM (no result: NS1 function inh)
COc1cc(C=O)ccc1Oc1cnccn1	none
CC(Oc1ccc(-c2ccccc2)c(F)c1)c1ccn(S(=O)(=O)c2ccc(Br)cc2)n1 (configuration not stated)	Pf growth 48h inconclusive, Pf growth 96h 10µM
CCc1nnc(NC(=O)c2ccc(S(=O)(=O)N3CCCCCC3)cc2)s1	none (no result: Pf growth 96h)
